Compound activity as filed in PubChem.
TGFb inhibitor – qHTS for Inhibitors of TGF-b; HepG2 CAGA-GFP TGF-b/SMAD3 reporter, GFP fluorescence, 18 h; TGF-beta stimulated, 500 pg/mL final; Potency, µM (doses to about 46.1 µM), for the others: at the highest dose activity, negative = inhibition, hits mostly inhibitors; 410,000 compounds, 1.2% hits; also: % is scaled to controls: 0 for no effect and ±100 for the full control effect; nearly all actives have a fitted effect of over 65% in size
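Inhibition was scored as loss of TGF-beta-induced (500 pg/mL final, 18 hours, 37 degrees C) GFP in HEPG2 cells carrying a CAGA-GFP reporter, in DMEM with 1% FBS. Well GFP was summed per cell; Activity was normalised to unstimulated and stimulated DMSO wells, then concentration-response fitting.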
HepG2 viability – qHTS for Inhibitors of TGF-b: Cytotox Counterscreen | HepG2 CAGA-GFP viability, ATP luminescence, 18 h | Potency, µM (series often up to 46.1 µM), for the others: at the top dose activity change, negative = cytotoxicity, most hits filed as cytotoxic | 410,000 compounds, 0.76% hits
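HepG2 CAGA-GFP cells (1000/well, DMEM with 1% FBS) received compound, then TGF-beta at 500 pg/mL final, and were incubated 18 hours at 37 degrees C. Viability was read by CellTiter-Glo luminescence. Media-only wells were set as complete cell-killing and DMSO as no toxicity.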
GLP-1R agonist – qHTS of GLP-1 Receptor Agonists. HEK293 GLP-1R CRE-luciferase, luminescence, 4-6 h; cells express a hypersensitive GLP-1R form. Potency, µM (titrated, usually from 45.6 µM), for the others: at the highest dose activation, most hits filed as activators. Glucagon-like peptide 1 receptor (Homo sapiens), P43220. 380,000 compounds, 0.007% hits; also: % of control where 0% means no effect
Target sequence (P43220 whole entry, looked up): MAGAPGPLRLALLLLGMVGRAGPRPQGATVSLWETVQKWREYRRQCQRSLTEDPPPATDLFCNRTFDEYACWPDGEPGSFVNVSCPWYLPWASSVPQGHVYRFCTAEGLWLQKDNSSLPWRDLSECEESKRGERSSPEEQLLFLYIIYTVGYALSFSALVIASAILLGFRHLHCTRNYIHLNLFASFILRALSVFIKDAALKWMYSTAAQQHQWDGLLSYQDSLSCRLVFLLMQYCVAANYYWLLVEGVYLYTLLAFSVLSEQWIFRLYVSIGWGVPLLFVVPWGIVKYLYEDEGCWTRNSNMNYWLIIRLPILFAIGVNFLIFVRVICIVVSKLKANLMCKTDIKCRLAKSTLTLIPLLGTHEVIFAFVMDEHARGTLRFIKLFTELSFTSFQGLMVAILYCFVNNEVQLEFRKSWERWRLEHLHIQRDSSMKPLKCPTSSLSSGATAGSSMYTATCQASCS
ATXN2 expr inh – Primary qHTS for Inhibitors of ATXN expression. Potency, µM (titrated, usually from 57 µM), for inactives: at the top dose activity change, negative = inhibition, actives largely listed as inhibitors. HEK-293 ATXN2-luciferase reporter, luminescence, 24 h. 360,000 compounds, 0.72% hits. AID 1745845, 2022; also: % is scaled to controls: 0 for no effect and ±100 for the full control effect; nearly all actives have a fitted effect of over 55% in size
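qHTS (up to 57 uM final) was run with 24 h compound exposure of reporter cells at 37 °C. Each well was multiplexed: SteadyGlo luminescence measured ATXN2-luciferase expression after a fluorogenic Gly-Phe-AFC viability readout (25 uM final).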
ATXN viability – Viability Counterscreen for Primary qHTS for Inhibitors of ATXN expression | S2 cells (HEK-293 line with an ATXN2-luciferase reporter) viability, CellTiter-Fluor protease fluorescence, 24 h | Potency, µM (series often up to 56.7 µM), most hits filed as cytotoxic | 400,000 compounds, 0.49% hits | AID 651635, 2014; also: nearly all actives have a fitted effect of over 40% in size
GLP1R inv ag – qHTS of GLP-1 Receptor Inverse Agonists (Inhibition Mode); 410,000 compounds, 1.6% hits; Glucagon-like peptide 1 receptor (Homo sapiens), P43220; Potency, µM (doses to about 38.3 µM), inactives show at the highest dose activity change, negative = inhibition, usual class: inhibitors; AID 624417, 2012; HEK293 GLP-1R CRE-luciferase, luminescence, 24 h; GLP-1R form is constitutively active; also: % is scaled to controls: 0 for no effect and ±100 for the full control effect; nearly all actives have a fitted effect of over 55% in size
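Inverse agonists were sought by their lowering of basal cAMP reporter luciferase output in HEK293 cells stably carrying constitutively active human GLP-1R, after 24 h compound treatment.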
An asterisk follows results filed as active; ! = a repeat was not active. A selection: hits, their analogues and other compounds. The true share with any hit is near 3.7%. Calls follow the shape of the dose curve; as a rule, active = well fitted curve in the direction sought with a large enough effect; inconclusive = small, poorly fitted or top-dose-only effect, or another doubt; inactive = no such curve, though single readings can be large; an effect the other way counts as inactive or inconclusive. Potency is read from the fitted curve at half-maximal effect.

For Cc1cccc(N2CCN(S(=O)(=O)c3ccc(-c4cnc(C5CC5)o4)cc3)CC2)c1C the results were TGFb inhibitor inconclusive, HepG2 viability -29%, ATXN2 expr inh -28%, ATXN viability inconclusive and GLP1R inv ag 11µM*.
`CCC(C(=O)N1CCCCCC1)n1nc(C)n2c(cc3occc32)c1=O` (stereo not drawn) gave TGFb inhibitor 3%, HepG2 viability -3%, GLP-1R agonist -7%, ATXN2 expr inh 2%, ATXN viability inactive and GLP1R inv ag 2%.
COc1ccc(-c2noc(CN(C(=O)C(C)Oc3ccc(C)cc3)C(C)C)n2)cc1 (stereo not drawn) was read as HepG2 viability -26% and GLP1R inv ag inconclusive.
For CC1=C(C(=O)N(C(C)C)C(C)C)CC(CC(=O)NCc2cccs2)C(=O)N1Cc1ccc(C(C)(C)C)cc1 (stereo not drawn) the results were TGFb inhibitor inconclusive, HepG2 viability 16µM*, GLP-1R agonist -4%, ATXN2 expr inh inconclusive, ATXN viability inconclusive and GLP1R inv ag inconclusive.
For CC(C)(C)n1nnnc1C(c1ccc(C(F)(F)F)cc1)N(Cc1ccc(F)cc1)Cc1ccco1 (stereo not drawn) the results were TGFb inhibitor -27%, HepG2 viability -21%, GLP-1R agonist -15%, ATXN2 expr inh -12%, ATXN viability inactive and GLP1R inv ag inconclusive.
`CC(C)(C)OC(=O)N1CCCC1C(=O)NC1COC2CC(n3cc(F)c(=O)[nH]c3=O)OC12` (stereo not drawn) gave TGFb inhibitor -1% and HepG2 viability -1%.
COc1ccc(CN(C)C[C@@H]2OCCCC[C@H](C)Oc3ccc(NC(=O)Nc4ccc(F)cc4)cc3C(=O)N([C@H](C)CO)C[C@H]2C)cc1 was read as TGFb inhibitor inconclusive, HepG2 viability 25µM*, GLP-1R agonist -2%, ATXN2 expr inh inconclusive, ATXN viability 18µM* and GLP1R inv ag inconclusive.
`Cc1cccnc1NC(=S)NC(=O)c1oc2ccccc2c1C` gave TGFb inhibitor -15%, HepG2 viability -6%, GLP-1R agonist 9%, ATXN2 expr inh 37%, ATXN viability inactive and GLP1R inv ag 4.5µM*.
For CCc1sc(C(=O)NC2CCN(C)CC2)cc1Br the results were TGFb inhibitor 4%, HepG2 viability -6%, GLP-1R agonist -3%, ATXN2 expr inh 3%, ATXN viability inactive and GLP1R inv ag 10µM*.
For COc1cccc(OC)c1-c1cc(CCCc2cc(-c3c(OC)cccc3OC)nc3ccccc23)c2ccccc2n1 the results were TGFb inhibitor inconclusive and HepG2 viability -107%.
Screening O=S1(=O)N=C(Nc2nc3c(s2)CCCC3)c2ccccc21 returned TGFb inhibitor inconclusive, HepG2 viability -38%, GLP-1R agonist -33%, ATXN2 expr inh 16%, ATXN viability inactive and GLP1R inv ag 4.5µM*.
O=C(Cc1cccc2ccccc12)Nc1ccc(Br)cc1C(=O)O was read as TGFb inhibitor -23%, HepG2 viability 14µM*, GLP-1R agonist -1% and GLP1R inv ag inconclusive.
For CCc1ccc2c(c1)NC(=O)C2(C)Cc1ccc(C(F)(F)F)o1 (stereo not drawn) the results were TGFb inhibitor inconclusive, HepG2 viability -42%, GLP-1R agonist 15%, ATXN2 expr inh inconclusive, ATXN viability inconclusive and GLP1R inv ag inconclusive.
Screening COc1ccc(-c2ccc(C(=O)NCc3ccc(N4CCN(C)CC4)cc3)c3occc23)c(C)c1 returned TGFb inhibitor inconclusive, HepG2 viability 11µM*, GLP-1R agonist -6%, ATXN2 expr inh inconclusive, ATXN viability 25µM* and GLP1R inv ag inconclusive.
`O=C(NCCN1C(=O)S/C(=C\c2ccc(Cl)c([N+](=O)[O-])c2)C1=O)C1=COCCO1` gave TGFb inhibitor 18µM*, HepG2 viability 22µM*, GLP-1R agonist -6%, ATXN2 expr inh inconclusive and GLP1R inv ag inconclusive.
Screening CCN1C(=O)C(=Cc2cccc(OC)c2Oc2ccc([N+](=O)[O-])cc2[N+](=O)[O-])SC1=S returned TGFb inhibitor 0%, HepG2 viability -14%, GLP-1R agonist 3%, ATXN2 expr inh 22µM*, ATXN viability 13µM* and GLP1R inv ag inconclusive.
Screening CN(Cc1ccc(F)cc1)C(=O)c1cccc(S(=O)(=O)N2CCN(c3ccc(F)cc3)CC2)c1 returned TGFb inhibitor inconclusive, HepG2 viability -19%, GLP-1R agonist 6%, ATXN2 expr inh -30%, ATXN viability inactive and GLP1R inv ag 10µM*.
`Cc1nn(C)cc1CNc1nc(C)c(-c2ccn(CC3COc4ccccc4O3)n2)s1` (stereo not drawn) gave ATXN viability inactive.
Screening O=C1C=CC(=O)N1c1cccc(-c2ccccc2)c1 returned TGFb inhibitor 11µM*, HepG2 viability -14%, GLP-1R agonist 0%, ATXN2 expr inh 8%, ATXN viability inconclusive and GLP1R inv ag inconclusive.
CNc1ccc(C=O)cc1I was read as TGFb inhibitor -2% and HepG2 viability 2%.
Cc1ccc(OCC(O)Cn2c(=N)n(CCN3CCCCC3)c3ccccc32)cc1 (stereo not drawn) was read as TGFb inhibitor inconclusive, HepG2 viability 13µM*, GLP-1R agonist -15%, ATXN2 expr inh 25µM*, ATXN viability inconclusive and GLP1R inv ag inconclusive.
CC1CCN(C(=O)Cn2c(=O)n(CCCCCC(=O)NCc3ccccc3Cl)c(=O)c3sccc32)CC1 was read as TGFb inhibitor -1%, HepG2 viability -16% and GLP1R inv ag 5%.
CN(C)CCCN(C(=O)CCOc1ccccc1)c1nc2c(F)cccc2s1 was read as TGFb inhibitor inconclusive, HepG2 viability 11µM*, GLP-1R agonist -5%, ATXN2 expr inh -32% and GLP1R inv ag inconclusive.
Screening COc1ccc(OCC(=O)Nc2nc(-c3ccc(Br)cc3)ns2)cc1 returned TGFb inhibitor -2%, HepG2 viability -43% and GLP1R inv ag inconclusive.
Screening Cc1cccc(NNC(N)=S)c1 returned TGFb inhibitor 19%, HepG2 viability -3%, GLP-1R agonist -1%, ATXN2 expr inh -4%, ATXN viability inactive and GLP1R inv ag -1%.
